Data taken from the supplement of paper PMC12297408.
Counter-ions that a name gives are not always drawn. Screen size: about 1,300 compounds; about 40 (3%) showed activity. This is one part of a sample in which actives are shown more often than they occur. A number with no mark means an inactive call.

System: Plasmodium falciparum NF54/iGP1_RE9H ulg8 stage V gametocytes
Experiment: gametocyte viability (luciferase signal relative to DMSO control) (% of DMSO control); higher = less gametocytocidal activity, active = 50 or less
Settings: exposure time: 72 h
Method in brief: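 Viability was calculated relative to the mean of DMSO vehicle wells on each plate. Day-12 stage V gametocytes of line NF54/iGP1_RE9Hulg8 (~2.5% gametocytemia, 3% hematocrit, 0.5% Albumax II medium) were exposed in 96-well plates to compounds at final 10 µM or 1 µM, one well each, for 72 h at 37 °C. Luminescence was then read on an IVIS Lumina II after D-luciferin addition.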

Row | SMILES | gametocyte viability (concentration: 1 µM) | gametocyte viability (concentration: 10 µM)
1 | COCCCOc1ccnc(C[S+]([O-])c2nc3ccccc3[nH]2)c1C (stereo not drawn) [Rabeprazole Sodium salt] | 83.8 | 80.3
2 | NCCc1cc[nH]n1 [Betazole hydrochloride] | 94.2 | 94.2
3 | Fc1ccc(C(c2ccc(F)cc2)N2CCN(C/C=C/c3ccccc3)CC2)cc1 [Flunarizine dihydrochloride] | 81.5 | 95.1
4 | COc1cc(NC(C)CCCN)c2ncccc2c1 (stereo not drawn) [Primaquine diphosphate] | 83.1 | 35.1 (active)
5 | C=C1C[C@H]2[C@@H]3C=C(C)C4=CC(=O)CC[C@]4(C)[C@H]3CC[C@]2(C)[C@@]1(OC(C)=O)C(C)=O [Melengestrol acetate] | 85.4 | 87.2
6 | CC(C)(C)NC(=O)[C@@H]1C[C@@H]2CCCC[C@@H]2CN1C[C@@H](O)[C@H](Cc1ccccc1)NC(=O)[C@H](CC(N)=O)NC(=O)c1ccc2ccccc2n1 [Saquinavir mesylate] | 82.4 | 78.9
7 | C[C@@H](O[C@H]1OCCN(Cc2n[nH]c(=O)[nH]2)[C@H]1c1ccc(F)cc1)c1cc(C(F)(F)F)cc(C(F)(F)F)c1 [Aprepitant] | 87.7 | 75.4
8 | CC(=O)O[C@H]1C[C@@H]2CC[C@@H]3[C@H](CC[C@@]4(C)[C@H]3C[C@H]([N+]3(C)CCCCC3)[C@@H]4OC(C)=O)[C@@]2(C)C[C@@H]1N1CCCCC1 [Vecuronium bromide] | 85.2 | 93.1
9 | CCOC(=O)C1=C(C)NC(C)=C(C(=O)OCC)C1c1ccccc1/C=C/C(=O)OC(C)(C)C [Lacidipine] | 97.1 | 96.5
10 | CC(=O)OC[C@H]1O[C@@H]([S-])[C@H](OC(C)=O)[C@@H](OC(C)=O)[C@@H]1OC(C)=O.CCP(CC)CC.[Au+] [Auranofin] | 82.6 | 3.03 (active)
11 | C[N+](C)(CCOc1ccccc1)Cc1ccccc1.O=C([O-])c1cc2ccccc2cc1O [Bephenium hydroxynaphthoate] | 87.3 | 89.9
12 | NC1CCN(c2nc3c(cc2F)c(=O)c(C(=O)O)cn3-c2ccc(F)cc2F)C1 (stereo not drawn) [Tosufloxacin hydrochloride] | 78.5 | 86.9
13 | CC(=O)OCC(=O)[C@@]12N=C(C)O[C@@H]1C[C@H]1[C@@H]3CCC4=CC(=O)C=C[C@]4(C)[C@H]3[C@@H](O)C[C@@]12C [Deflazacort] | 95.7 | 104
14 | CO[C@@]1(NC(=O)Cc2cccs2)C(=O)N2C(C(=O)O)=C(COC(N)=O)CS[C@@H]21 [Cefoxitin sodium salt] | 85.9 | 81.1
15 | CCCOc1ccc(C(=O)OCCN(CC)CC)cc1N [Proparacaine hydrochloride] | 98.5 | 105
16 | Clc1ccc(Nc2nnc(Cc3ccncc3)c3ccccc23)cc1 [Vatalanib] | 89.2 | 69.1
17 | CC(=O)OCC(=O)[C@@]12OC3(CCCC3)O[C@@H]1C[C@H]1[C@@H]3CCC4=CC(=O)C=C[C@]4(C)[C@@]3(F)[C@@H](O)C[C@@]12C [Amcinonide] | 93.1 | 92.1
18 | CCC(=O)[C@@]1(C)[C@H](C)C[C@H]2[C@@H]3CCC4=CC(=O)C=C[C@]4(C)[C@H]3[C@@H](O)C[C@@]21C [Rimexolone] | 89.4 | 85.3
19 | C[C@]12CC[C@@H]3c4ccc(O)cc4CC[C@H]3[C@@H]1CC[C@@H]2O [Estradiol-17 beta] | 69.7 | 41.9 (active)
20 | O=C1[C@H]2CCCC[C@H]2C(=O)N1CCCCN1CCN(c2nsc3ccccc23)CC1 [Perospirone] | 64.7 | 39.7 (active)
21 | Nc1ccc(S(=O)(=O)Nc2nccs2)cc1 [Sulfathiazole] | 96.7 | 91.9
22 | CN(C)CCc1c[nH]c2ccc(Cn3cncn3)cc12 [Rizatriptan benzoate] | 84.2 | 84
23 | CCCCCCCCCCCCCCCC[N+](C)(C)CCN(Cc1ccc(OC)cc1)c1ncccn1 [Thonzonium bromide] | 77 | 1.76 (active)
24 | N=c1nc(N2CCCCC2)cc(N)n1O [Minoxidil] | 102 | 96
25 | CC[C@@H]1C(=O)OC[C@@H]1Cc1cncn1C [Pilocarpine nitrate] | 98.2 | 98
26 | N=C(N)NCc1cccc(I)c1 [Iobenguane sulfate] | 99.3 | 100
27 | COc1ccccc1N1CCN(CC(O)COc2cccc3ccccc23)CC1 (stereo not drawn) [Naftopidil dihydrochloride] | 90.8 | 83.2
28 | Cc1[nH]c(=O)c(C#N)cc1-c1ccncc1 [Milrinone] | 81 | 82.1
29 | Cn1nnc2c(C(N)=O)ncn2c1=O [Temozolomide] | 86.9 | 88.1
